Several values for one entry are separate records, joined by “and”; a condition that tells them apart may be missing. Identical values can stand only once. Compounds without any hit were thinned out: in the full panel of roughly 83,000, 20% have a hit.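 Compound tested at a single concentration for 48 hours in 96-well plates; a percent growth value below 10 was scored as active.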 Activity calls are given as the source filed them.

The test system of this experiment is HL-60(TB) leukemia. As to the kind of experiment: NCI-60 one-dose screen, 48 h (100 = growth as untreated, 0 = no growth, -100 = all killed). The following applies: 10 µM unless noted.
For `O=C(O)CCCCc1ccc([N+](=O)[O-])cc1`, the growth is 74.8% (inactive) and 93.9% (inactive).
In the case of `CCCCCCCCCCCC[n+]1ccc(C(N)=O)cc1` it was -26.3% (active); in that of `COC(=O)[C@]12CC[C@@H](C)[C@H](C)[C@@H]1C1=CC[C@@H]3[C@@]4(C)C(C=O)=C[C@@](C)(COC(C)=O)[C@@H]4[C@H](O)C[C@@]3(C)[C@]1(C)CC2`, -24.7% (active).
To `NC(=S)N1N=C(c2ccccc2)CC1c1cn(-c2ccccc2)nc1-c1ccc(OCc2ccccc2)cc1` (centres undefined) belongs 114% (inactive); to `O=C(/C=C/c1cccc2ccccc12)c1ccc(NC(=O)c2ccccc2CN2C(=O)c3ccccc3C2=O)cc1`, 44% (inactive); to `CCC1S/C(=N\N=C(/C)c2ccc[nH]2)N(c2ccccc2)C1=O` (centres undefined), -63.7% (active).
On to `Cc1cc(O)c(C(C)C)cc1N`, for which the growth was 83.9% (inactive) and 122% (inactive).
In the case of `CCCCCCCCCCCCCCCCCCOP(=O)([O-])OC1CC[N+](C)(C)CC1` it was -22.6% (active) and -37.1% (active).
To `COc1cc2oc(-c3cccc(NC(=O)c4cccc(Br)c4)c3)cc(=O)c2c(OC)c1OC` belongs 65.5% (inactive); to `CN1CCN(CCOc2cc(OC3CCOCC3)c3c(Nc4c(Cl)ccc5c4OCO5)ncnc3c2)CC1`, 101% (inactive).
In the case of `COc1ccc(NS(=O)(=O)N2CCCCC2)cc1` it was 115% (inactive); in that of `N#CC1C(C#N)C2c3ccccc3C=CN2C1C(=O)c1ccc(Br)cc1` (centres undefined), 101% (inactive).
For the compound `CCCC(=O)Oc1ccc(/C(=C(\C)c2ccc(Cl)cc2)c2ccc(OCCN(CC)CC)cc2)cc1`, the growth is -49.1% (active).
For `O=C1c2ccccc2C(=O)N1OCc1ccccc1`, the growth is 94.2% (inactive).
In the case of `NC(=S)N/N=C/Cc1ccccc1` it was 47.2% (inactive); in that of `COc1ccc(C2=C(c3cc(OC)c(OC)c(OC)c3)C(=O)CC2)cc1`, 11.1% (inactive).
In the case of `CSc1ccc(SC2c3ccc(C)cc3Oc3nc(N)c(C#N)c(N)c32)cc1` (centres undefined) it was -52% (active); in that of `COc1ccccc1/C=C/C(=O)/C=C/c1ccccc1OC`, 15.1% (inactive) and 18.7% (inactive).
In the case of `C[C@]12CC[C@@H]3c4ccc(O)c([N+](=O)[O-])c4CC[C@H]3[C@@H]1CCC2=O`, the growth was 93.7% (inactive).
Regarding `O=C1c2cccc3cccc(c23)C(=O)N1Nc1nc(NC2CCCCC2)nc(N2CCOCC2)n1`, the growth was 101% (inactive).
To `CCN1CCN(c2nc(NCCNc3ccnc4cc(Cl)ccc34)c3ccccc3n2)CC1` belongs -67.1% (active).
To `N#Cc1ccc(OCc2nc(N)nc(N)c2-c2ccc(Cl)c(Cl)c2)cc1` belongs 21.7% (inactive).
In the case of `CCN(CC)CCOc1nc2cc(OC)c(OC)cc2c2c1-c1ccc(OC)cc1C2=O` it was 93.4% (inactive); in that of `COC(=O)c1ccc2c(c1)C(=O)c1c-2n(CCCN)c(=O)c2cc([N+](=O)[O-])ccc12`, -85.9% (active); in that of `N#Cc1c(NC(=O)c2ccco2)[n+]([O-])c2ccccc2[n+]1[O-]`, 81.4% (inactive).
Turning to `O=C(CCCCC1CCSS1)Nc1ncnc2n[nH]c(-c3ccc(Oc4ccccc4)cc3)c12` (centres undefined), the growth was 78.8% (inactive).
Regarding `COc1ccc(-c2cn[nH]c2-c2ccc(OC)c(O)c2)cc1`, the growth was 46.1% (inactive).
Regarding `COc1cc(-c2nc(-c3nnc(-c4ccc(F)c(Cl)c4)o3)c3ccccn23)cc(OC)c1OC`, the growth was 56.4% (inactive).
In the case of `CN(C)c1ccc(-c2c(C#N)c(N)nn2C(=O)c2ccc(NC(=O)c3ccccn3)cc2)cc1`, the growth is 96.5% (inactive).
In the case of `O=[N+]([O-])C1C(c2ccccc2)C12c1ccccc1-c1ccccc12` (centres undefined) it was -30.6% (active); in that of `CC(c1ccccn1)C(C)(O)C(C)c1ccccn1` (centres undefined), 69.8% (inactive).
As for `Cc1ccc2c(c1)/C(=N\N=C/c1cn(C(C)C)c3ccccc13)C(=O)N2`, the growth is -33.3% (active).
To `N#Cc1c(N)nc(N)nc1Nc1ccc(Br)cc1` belongs 93.3% (inactive); to `Cc1nc2ncccc2nc1Nc1ccc(S(=O)(=O)Nc2cncs2)cc1`, 109% (inactive); to `O=C(C=P(c1ccccc1)(c1ccccc1)c1ccccc1)c1ccc(Br)cc1`, 8.84% (active).
To `CCOC(=O)c1sc(Nc2ccc(Cl)cc2)nc1C` belongs 27.2% (inactive); to `COc1cc(Cn2c(-c3nonc3N)nc3ccccc32)ccc1C`, -3.72% (active); to `COc1cc(-c2cncn2-c2ccc(-c3nc4ccc(F)cc4s3)cc2)ccc1F`, 53.1% (inactive).
In the case of `S=C(NCc1ccc2c(c1)OCO2)N1CCN(c2ncnc3c2oc2ccccc23)CC1` it was 19.7% (inactive).

Values taken from PubChem BioAssay (NCI).
